Measured values taken from the supplement of paper PMC10849652.
Of roughly 8,800 targets only a part is listed; those with a hit were picked by preference. About 0.5% of all pairs of compound and target were hits.

What was measured:
Assay in all cases: log2 fold change, soluble protein after heating vs DMSO (PISA); higher = thermal stabilisation; K562 lysate, 10 uM; active = over 0.2 and 3.5 SD of the protein, either way, in both replicates (recomputed)
alvocidib = compound: CN1CC[C@H](c2c(O)cc(O)c3c(=O)cc(-c4ccccc4Cl)oc23)[C@H](O)C1 [alvocidib]
Outline: (§1)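 Following dounce homogenisation of K562 pellets in PBS pH 7.4 with 1 mM MgCl2, crude extract at 1 mg/mL protein was incubated for 30 min with 10 μM compound. Aliquots were then heated for 3 min over 48°C-58°C and pooled, NP-40 was added to 0.5% at 4°C, and soluble protein was recovered as the supernatant at 21,000xg for 90 min. Channel-sum-equalised TMTpro 16plex LC-MS/MS quantified this protein. Each value, from duplicates, is a log-two fold change in thermal stability relative to solvent controls.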

Tubastatin A = compound: CN1CCc2c(c3ccccc3n2Cc2ccc(C(=O)NO)cc2)C1 [Tubastatin A]
Outline: as §1

[1] = compound: CNC(=O)C1=CC=CC=C1NC2=NC(=NC=C2Cl)NC3=C(C=C(C=C3)N4CCOCC4)OC
Outline: as §1

defactinib = compound: CNC(=O)c1ccc(Nc2ncc(C(F)(F)F)c(NCc3nccnc3N(C)S(C)(=O)=O)n2)cc1 [defactinib]
Outline: as §1

[2] = compound: CNc1nc(-c2ccc3c(N)n[nH]c3c2)cc(N2C[C@@H](C(=O)NC3CCCCC3)CC[C@H]2C)n1
Outline: as §1

encorafenib = compound: COC(=O)N[C@@H](C)CNc1nccc(-c2cn(C(C)C)nc2-c2cc(Cl)cc(NS(C)(=O)=O)c2F)n1 [encorafenib]
Outline: as §1

[3] = compound: COC(=O)[C@H](CCSC)NC(=O)C1=C(C=C(C=C1)NC[C@H](CS)N)C2=CC=CC=C2
Outline: as §1

alisertib = compound: COc1cc(Nc2ncc3c(n2)-c2ccc(Cl)cc2C(c2c(F)cccc2OC)=NC3)ccc1C(=O)O [alisertib]
Outline: as §1

[4] = compound: COc1cc2nc(-c3cc(F)ccc3O)nc(N[C@@H]3CNC[C@H]3C(C)(C)O)c2cc1OC
Outline: as §1

gefitinib = compound: COc1cc2ncnc(Nc3ccc(F)c(Cl)c3)c2cc1OCCCN1CCOCC1 [gefitinib]
Outline: as §1

lapatinib = compound: CS(=O)(=O)CCNCc1ccc(-c2ccc3ncnc(Nc4ccc(OCc5cccc(F)c5)c(Cl)c4)c3c2)o1 [lapatinib]
Outline: as §1

pictilisib = compound: CS(=O)(=O)N1CCN(Cc2cc3nc(-c4cccc5[nH]ncc45)nc(N4CCOCC4)c3s2)CC1 [pictilisib]
Outline: as §1

crizotinib = compound: C[C@@H](Oc1cc(-c2cnn(C3CCNCC3)c2)cnc1N)c1c(Cl)ccc(F)c1Cl [crizotinib]
Outline: as §1

[5] = compound: C[C@H](C1=CC=C(C=C1)C(=O)NC2=C3C=CNC3=NC=C2)N
Outline: as §1

duvelisib = compound: C[C@H](Nc1ncnc2nc[nH]c12)c1cc2cccc(Cl)c2c(=O)n1-c1ccccc1 [duvelisib]
Outline: as §1

gandotinib = compound: Cc1cc(Nc2cc(CN3CCOCC3)c3nc(C)c(Cc4ccc(Cl)cc4F)n3n2)n[nH]1 [gandotinib]
Outline: as §1

tozasertib = compound: Cc1cc(Nc2cc(N3CCN(C)CC3)nc(Sc3ccc(NC(=O)C4CC4)cc3)n2)n[nH]1 [tozasertib]
Outline: as §1

doramapimod = compound: Cc1ccc(-n2nc(C(C)(C)C)cc2NC(=O)Nc2ccc(OCCN3CCOCC3)c3ccccc23)cc1 [doramapimod]
Outline: as §1

bafetinib = compound: Cc1ccc(NC(=O)c2ccc(CN3CC[C@H](N(C)C)C3)c(C(F)(F)F)c2)cc1Nc1nccc(-c2cncnc2)n1 [bafetinib]
Outline: as §1

[6] = compound: Cc1cccc(CC(=O)N2CCc3c2ccc(-c2cn(C)c4ncnc(N)c24)c3F)n1
Outline: as §1

Measured: log2 fold change

SSB (UniProt P05455)
inactive: alvocidib 0.057 | Tubastatin A 0.018 | [1] -0.02 | defactinib -0.019 | [2] -0.015 | encorafenib -0.029 | [3] 0.022 | alisertib -0.003 | [4] 0.002 | gefitinib -0.008 | lapatinib -0.024 | pictilisib 0.015 | crizotinib 0.046 | [5] 0.05 | duvelisib -0.01 | gandotinib -0.03 | tozasertib 0.009 | doramapimod -0.032 | bafetinib 0.017 | [6] -0.036

STIM1 (UniProt Q13586)
UniProt Q13586, sequence (Q13586 whole entry, looked up): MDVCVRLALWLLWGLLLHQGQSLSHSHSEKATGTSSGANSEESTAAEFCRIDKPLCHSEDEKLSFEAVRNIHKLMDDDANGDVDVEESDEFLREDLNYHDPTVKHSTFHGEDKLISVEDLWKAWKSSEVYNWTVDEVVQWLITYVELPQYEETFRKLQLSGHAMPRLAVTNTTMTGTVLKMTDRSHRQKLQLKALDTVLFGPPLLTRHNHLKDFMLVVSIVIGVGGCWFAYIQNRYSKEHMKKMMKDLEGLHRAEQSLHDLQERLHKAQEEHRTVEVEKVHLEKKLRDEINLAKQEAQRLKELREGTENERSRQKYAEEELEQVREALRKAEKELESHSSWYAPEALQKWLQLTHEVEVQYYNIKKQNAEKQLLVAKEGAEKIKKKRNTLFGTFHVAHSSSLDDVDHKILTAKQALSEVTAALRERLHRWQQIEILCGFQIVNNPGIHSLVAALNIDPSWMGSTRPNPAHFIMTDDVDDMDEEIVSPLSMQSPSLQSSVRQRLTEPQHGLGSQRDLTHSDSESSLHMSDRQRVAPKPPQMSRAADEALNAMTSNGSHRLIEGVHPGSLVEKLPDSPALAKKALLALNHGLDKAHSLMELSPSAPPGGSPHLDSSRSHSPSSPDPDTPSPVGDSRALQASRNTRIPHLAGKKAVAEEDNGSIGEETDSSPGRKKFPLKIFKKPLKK
inactive: alvocidib 0.008 | Tubastatin A -0.056 | [1] -0.041 | defactinib -0.018 | [2] 0.024 | encorafenib 0.003 | [3] -0.016 | alisertib 0.008 | [4] -0.106 | gefitinib -0.013 | lapatinib -0.056 | pictilisib -0.028 | crizotinib -0.053 | [5] 0.145 | duvelisib -0.007 | gandotinib -0.095 | tozasertib 0.032 | doramapimod 0.044 | bafetinib -0.056 | [6] -0.037

SRSF9 (UniProt Q13242)
UniProt Q13242, sequence (Q13242 whole entry, looked up): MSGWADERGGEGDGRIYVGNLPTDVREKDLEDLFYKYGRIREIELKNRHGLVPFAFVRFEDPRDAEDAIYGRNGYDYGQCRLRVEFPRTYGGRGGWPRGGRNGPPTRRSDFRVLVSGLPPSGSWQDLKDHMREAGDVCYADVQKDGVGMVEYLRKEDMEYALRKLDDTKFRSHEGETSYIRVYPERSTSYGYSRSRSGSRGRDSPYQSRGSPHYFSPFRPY
inactive: alvocidib -0.021 | Tubastatin A -0.165 | [1] 0.002 | defactinib -0.054 | [2] -0.044 | encorafenib 0 | [3] -0.084 | alisertib -0.013 | [4] -0.017 | gefitinib -0.022 | lapatinib 0.014 | pictilisib 0.046 | crizotinib 0.006 | [5] -0.019 | duvelisib 0.011 | gandotinib -0.003 | tozasertib 0.019 | doramapimod 0.085 | bafetinib -0.028 | [6] 0.053

SFN (UniProt P31947)
UniProt P31947, sequence (P31947 whole entry, looked up): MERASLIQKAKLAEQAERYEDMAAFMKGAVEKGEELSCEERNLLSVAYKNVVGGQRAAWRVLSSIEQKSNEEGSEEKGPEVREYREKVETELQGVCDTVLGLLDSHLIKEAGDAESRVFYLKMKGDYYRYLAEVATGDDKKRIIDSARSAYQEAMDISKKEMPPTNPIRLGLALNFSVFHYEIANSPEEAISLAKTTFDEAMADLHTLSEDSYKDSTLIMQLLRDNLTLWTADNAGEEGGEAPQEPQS
active: [5] 0.347
inactive: alvocidib 0.05 | Tubastatin A 0.054 | [1] -0.009 | defactinib 0.052 | [2] -0.017 | encorafenib -0.024 | [3] 0.065 | alisertib 0.076 | [4] 0.008 | gefitinib -0.008 | lapatinib 0.018 | pictilisib 0.117 | crizotinib 0.055 | duvelisib -0.029 | gandotinib -0.043 | tozasertib 0.006 | doramapimod 0.019 | bafetinib 0.047 | [6] -0.117

SULT1A1 (UniProt P50225)
UniProt P50225, sequence (P50225 whole entry, looked up): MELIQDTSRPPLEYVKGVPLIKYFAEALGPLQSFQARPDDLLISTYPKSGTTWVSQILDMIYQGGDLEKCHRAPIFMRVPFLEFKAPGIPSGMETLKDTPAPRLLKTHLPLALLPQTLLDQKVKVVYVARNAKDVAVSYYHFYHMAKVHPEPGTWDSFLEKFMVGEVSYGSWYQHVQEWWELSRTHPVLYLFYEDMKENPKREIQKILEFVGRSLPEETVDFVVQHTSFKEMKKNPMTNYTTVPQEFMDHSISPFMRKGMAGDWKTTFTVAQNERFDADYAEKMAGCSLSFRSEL
inactive: alvocidib 0.031 | Tubastatin A -0.043 | [1] 0.018 | defactinib -0.11 | [2] 0.06 | encorafenib 0.026 | [3] 0.017 | alisertib 0.036 | [4] -0.005 | gefitinib -0.011 | lapatinib 0.023 | pictilisib -0.052 | crizotinib -0.074 | [5] -0.014 | duvelisib -0.009 | gandotinib -0.023 | tozasertib -0.002 | doramapimod -0.037 | bafetinib -0.025 | [6] 0.046

SNCA (UniProt P37840)
active: gandotinib 0.456
inactive: alvocidib -0.094 | Tubastatin A 0.172 | [1] 0.028 | defactinib -0.019 | [2] 0.269 | encorafenib -0.026 | [3] 0.204 | alisertib -0.021 | [4] 0.117 | gefitinib 0.089 | lapatinib 0.137 | pictilisib -0.014 | crizotinib 0.127 | [5] -0.101 | duvelisib -0.005 | tozasertib 0.016 | doramapimod 0.196 | bafetinib 0.098 | [6] 0.073

TAPT1 (UniProt Q6NXT6)
UniProt Q6NXT6, sequence (Q6NXT6 whole entry, looked up): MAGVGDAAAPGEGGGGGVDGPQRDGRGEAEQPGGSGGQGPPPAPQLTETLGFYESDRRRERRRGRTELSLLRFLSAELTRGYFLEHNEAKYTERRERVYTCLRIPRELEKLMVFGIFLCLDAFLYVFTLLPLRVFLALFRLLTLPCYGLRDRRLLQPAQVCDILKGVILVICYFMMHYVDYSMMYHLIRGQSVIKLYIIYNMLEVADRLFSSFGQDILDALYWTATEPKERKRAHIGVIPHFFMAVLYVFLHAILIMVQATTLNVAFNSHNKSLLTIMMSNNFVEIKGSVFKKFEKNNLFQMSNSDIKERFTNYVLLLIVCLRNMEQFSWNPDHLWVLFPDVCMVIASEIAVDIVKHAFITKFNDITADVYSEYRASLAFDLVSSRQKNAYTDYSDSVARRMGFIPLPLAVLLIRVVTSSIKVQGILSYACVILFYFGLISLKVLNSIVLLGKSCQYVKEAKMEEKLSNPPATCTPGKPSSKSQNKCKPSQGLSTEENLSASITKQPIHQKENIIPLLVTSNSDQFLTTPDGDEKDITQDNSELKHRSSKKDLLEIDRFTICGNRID
inactive: alvocidib -0.101 | Tubastatin A 0.037 | [1] -0.086 | defactinib 0.047 | [2] 0.056 | encorafenib 0.053 | [3] -0.074 | alisertib -0.016 | [4] -0.006 | gefitinib 0.055 | lapatinib -0.007 | pictilisib 0.025 | crizotinib -0.044 | [5] -0.196 | duvelisib 0.012 | gandotinib 0.057 | tozasertib 0.031 | doramapimod 0.024 | bafetinib 0.01 | [6] 0.093

SNW1 (UniProt Q13573)
UniProt Q13573, sequence (Q13573 whole entry, looked up): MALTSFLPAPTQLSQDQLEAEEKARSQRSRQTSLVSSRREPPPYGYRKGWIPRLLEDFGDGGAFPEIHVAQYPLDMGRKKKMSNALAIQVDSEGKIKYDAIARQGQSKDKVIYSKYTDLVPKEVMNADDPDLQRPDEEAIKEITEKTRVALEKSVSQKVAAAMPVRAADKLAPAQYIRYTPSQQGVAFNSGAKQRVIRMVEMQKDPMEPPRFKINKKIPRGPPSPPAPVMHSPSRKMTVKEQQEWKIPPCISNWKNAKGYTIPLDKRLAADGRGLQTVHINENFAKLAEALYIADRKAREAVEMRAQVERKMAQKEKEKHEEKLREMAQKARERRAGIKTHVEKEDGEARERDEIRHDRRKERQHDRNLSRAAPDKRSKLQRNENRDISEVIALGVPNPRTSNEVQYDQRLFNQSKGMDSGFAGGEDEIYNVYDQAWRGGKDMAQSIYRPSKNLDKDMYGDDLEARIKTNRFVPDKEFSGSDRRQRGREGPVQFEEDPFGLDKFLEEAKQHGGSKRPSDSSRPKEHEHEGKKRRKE
inactive: alvocidib 0.023 | Tubastatin A 0.051 | [1] 0.02 | defactinib 0.006 | [2] 0.073 | encorafenib 0.02 | [3] -0.119 | alisertib 0.014 | [4] -0.003 | gefitinib -0.03 | lapatinib 0.019 | pictilisib -0.002 | crizotinib 0.002 | [5] 0.155 | duvelisib -0.018 | gandotinib -0.037 | tozasertib -0.01 | doramapimod -0.002 | bafetinib -0.002 | [6] -0.007

SLC7A5 (UniProt Q01650)
UniProt Q01650, sequence (Q01650 whole entry, looked up): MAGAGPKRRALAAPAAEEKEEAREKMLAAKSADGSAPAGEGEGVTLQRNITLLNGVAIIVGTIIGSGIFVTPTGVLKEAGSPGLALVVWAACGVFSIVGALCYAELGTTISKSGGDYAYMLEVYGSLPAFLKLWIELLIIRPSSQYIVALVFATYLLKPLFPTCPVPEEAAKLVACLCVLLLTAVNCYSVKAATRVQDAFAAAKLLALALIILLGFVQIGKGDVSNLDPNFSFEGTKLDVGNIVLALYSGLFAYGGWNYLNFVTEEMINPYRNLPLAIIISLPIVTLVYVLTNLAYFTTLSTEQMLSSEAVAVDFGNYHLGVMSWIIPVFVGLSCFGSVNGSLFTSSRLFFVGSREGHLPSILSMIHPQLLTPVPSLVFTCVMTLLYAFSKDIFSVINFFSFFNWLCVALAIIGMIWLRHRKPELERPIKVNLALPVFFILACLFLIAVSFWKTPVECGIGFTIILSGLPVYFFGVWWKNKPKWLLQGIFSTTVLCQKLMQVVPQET
active: [5] -0.308 | gandotinib 0.201
inactive: alvocidib -0.142 | Tubastatin A 0.012 | [1] -0.047 | defactinib -0.044 | [2] 0.046 | encorafenib -0.001 | [3] -0.084 | alisertib -0.002 | [4] 0.021 | gefitinib 0.006 | lapatinib -0.004 | pictilisib 0.026 | crizotinib -0.069 | duvelisib 0.051 | tozasertib -0.012 | doramapimod 0.019 | bafetinib 0.046 | [6] 0.129

SLC25A17 (UniProt O43808)
UniProt O43808, sequence (O43808 whole entry, looked up): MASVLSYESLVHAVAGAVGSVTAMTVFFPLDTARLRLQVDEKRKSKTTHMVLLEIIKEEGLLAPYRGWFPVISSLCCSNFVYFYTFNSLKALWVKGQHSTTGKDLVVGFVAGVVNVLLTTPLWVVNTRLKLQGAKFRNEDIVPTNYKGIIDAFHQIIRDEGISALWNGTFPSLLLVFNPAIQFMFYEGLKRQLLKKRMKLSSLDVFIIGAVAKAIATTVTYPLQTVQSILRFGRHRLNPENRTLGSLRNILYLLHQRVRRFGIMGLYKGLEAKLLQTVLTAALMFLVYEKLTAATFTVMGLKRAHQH
inactive: alvocidib -0.216 | Tubastatin A 0.094 | [1] 0.007 | defactinib -0.036 | [2] 0.006 | encorafenib 0.004 | [3] -0.009 | alisertib 0.019 | [4] -0.011 | gefitinib 0.026 | lapatinib -0.033 | pictilisib 0.015 | crizotinib -0.052 | duvelisib 0.029 | gandotinib 0.072 | tozasertib -0.069 | doramapimod 0.007 | bafetinib -0.066 | [6] 0.085
active: [5] -0.303

SRSF2 (UniProt Q01130)
UniProt Q01130, sequence (Q01130 whole entry, looked up): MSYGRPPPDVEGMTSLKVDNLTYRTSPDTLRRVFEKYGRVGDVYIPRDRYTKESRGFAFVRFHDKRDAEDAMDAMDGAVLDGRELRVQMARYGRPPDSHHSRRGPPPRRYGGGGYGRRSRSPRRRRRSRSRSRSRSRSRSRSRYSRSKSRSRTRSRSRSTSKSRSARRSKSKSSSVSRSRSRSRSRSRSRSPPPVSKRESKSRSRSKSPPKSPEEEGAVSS
inactive: alvocidib -0.135 | Tubastatin A 0.084 | [1] -0.017 | defactinib -0.018 | [2] -0.005 | encorafenib 0.033 | [3] -0.016 | alisertib -0.004 | [4] 0.016 | gefitinib 0.015 | lapatinib 0.015 | pictilisib -0.005 | crizotinib 0.006 | duvelisib 0.061 | gandotinib 0.079 | tozasertib 0.026 | doramapimod 0.05 | bafetinib -0.016 | [6] 0.109
active: [5] -0.299

STK26 (UniProt Q9P289)
UniProt Q9P289, sequence (Q9P289 whole entry, looked up): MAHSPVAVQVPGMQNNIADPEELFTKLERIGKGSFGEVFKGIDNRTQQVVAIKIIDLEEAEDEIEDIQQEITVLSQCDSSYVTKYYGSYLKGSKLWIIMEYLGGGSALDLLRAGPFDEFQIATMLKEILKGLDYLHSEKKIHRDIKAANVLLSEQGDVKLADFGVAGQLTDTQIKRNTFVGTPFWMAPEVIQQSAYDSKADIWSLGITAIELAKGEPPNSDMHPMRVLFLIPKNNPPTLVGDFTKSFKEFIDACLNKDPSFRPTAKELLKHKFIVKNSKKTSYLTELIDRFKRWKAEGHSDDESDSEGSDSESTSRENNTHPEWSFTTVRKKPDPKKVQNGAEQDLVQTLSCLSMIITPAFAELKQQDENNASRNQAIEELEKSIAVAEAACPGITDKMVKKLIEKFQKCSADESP
inactive: alvocidib 0.027 | Tubastatin A -0.041 | [1] 0.003 | defactinib 0.008 | [2] -0.06 | encorafenib 0.001 | [3] 0.009 | alisertib -0.004 | [4] 0.022 | gefitinib -0.016 | lapatinib -0.011 | pictilisib 0.024 | crizotinib 0.007 | [5] -0.003 | duvelisib 0.005 | gandotinib 0.061 | tozasertib 0.005 | doramapimod -0.036 | bafetinib -0.015 | [6] -0.004

SMAD9 (UniProt O15198)
UniProt O15198, sequence (O15198 whole entry, looked up): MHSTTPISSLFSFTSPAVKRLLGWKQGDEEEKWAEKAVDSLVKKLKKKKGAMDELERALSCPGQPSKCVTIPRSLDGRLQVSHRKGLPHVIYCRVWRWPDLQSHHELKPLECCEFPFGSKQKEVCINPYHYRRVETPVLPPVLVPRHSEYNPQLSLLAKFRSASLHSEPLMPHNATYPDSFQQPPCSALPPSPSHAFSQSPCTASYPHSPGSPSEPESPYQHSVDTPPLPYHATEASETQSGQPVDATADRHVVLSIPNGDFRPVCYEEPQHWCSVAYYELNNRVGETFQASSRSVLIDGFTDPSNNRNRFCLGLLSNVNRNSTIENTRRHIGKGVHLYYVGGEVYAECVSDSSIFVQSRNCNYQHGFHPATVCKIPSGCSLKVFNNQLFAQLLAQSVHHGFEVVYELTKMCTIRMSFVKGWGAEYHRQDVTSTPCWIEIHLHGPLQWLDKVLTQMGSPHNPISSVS
inactive: alvocidib 0.008 | Tubastatin A -0.075 | [1] 0.089 | defactinib -0.081 | [2] 0.011 | encorafenib 0.014 | [3] -0.014 | alisertib 0.052 | [4] 0.047 | gefitinib -0.028 | lapatinib -0.056 | pictilisib -0.036 | crizotinib -0.027 | [5] -0.047 | duvelisib 0.091 | gandotinib 0.077 | tozasertib 0.091 | doramapimod 0.024 | bafetinib 0.014 | [6] -0.019

SLC39A11 (UniProt Q8N1S5)
inactive: alvocidib -0.02 | Tubastatin A -0.065 | [1] 0.107 | defactinib 0.338 | [2] -0.111 | encorafenib -0.059 | [3] -0.23 | alisertib -0.047 | [4] 0.097 | gefitinib 0.059 | lapatinib -0.054 | pictilisib 0.081 | crizotinib 0.081 | [5] -0.097 | duvelisib -0.002 | gandotinib 0.1 | tozasertib 0.178 | doramapimod -0.139 | bafetinib 0.022 | [6] 0.013

SMG1 (UniProt Q96Q15)
inactive: alvocidib 0.022 | Tubastatin A -0.05 | [1] 0.01 | defactinib 0.033 | [2] -0.046 | encorafenib 0.016 | [3] 0 | alisertib -0.02 | [4] -0.013 | gefitinib 0.012 | lapatinib -0.025 | pictilisib -0.05 | crizotinib -0.019 | [5] 0.002 | duvelisib 0.003 | gandotinib -0.105 | tozasertib 0.024 | doramapimod 0.015 | bafetinib -0.057 | [6] 0.049

SLC25A25 isoform 3 (UniProt Q6KCM7)
UniProt Q6KCM7, sequence (Q6KCM7 whole entry, looked up): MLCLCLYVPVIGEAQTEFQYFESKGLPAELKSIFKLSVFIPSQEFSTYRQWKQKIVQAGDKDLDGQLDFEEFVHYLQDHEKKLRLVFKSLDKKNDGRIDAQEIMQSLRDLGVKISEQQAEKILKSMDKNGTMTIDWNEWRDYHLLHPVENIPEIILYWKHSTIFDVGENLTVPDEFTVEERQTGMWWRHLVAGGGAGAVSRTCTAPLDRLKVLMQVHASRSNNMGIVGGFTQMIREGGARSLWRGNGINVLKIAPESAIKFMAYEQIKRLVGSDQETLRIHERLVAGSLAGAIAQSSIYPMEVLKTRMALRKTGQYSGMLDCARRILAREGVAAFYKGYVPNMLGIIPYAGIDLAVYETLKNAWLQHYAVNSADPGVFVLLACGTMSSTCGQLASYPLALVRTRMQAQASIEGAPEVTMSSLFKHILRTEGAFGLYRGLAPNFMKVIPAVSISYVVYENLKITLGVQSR
inactive: alvocidib 0.014 | Tubastatin A 0.015 | [1] 0.007 | defactinib 0.029 | [2] 0.003 | encorafenib 0.035 | [3] 0.012 | alisertib -0.011 | [4] 0.025 | gefitinib 0.037 | lapatinib -0.004 | pictilisib 0.021 | crizotinib -0.039 | [5] 0.013 | duvelisib -0.014 | gandotinib -0.047 | tozasertib 0 | doramapimod 0.015 | bafetinib 0.013 | [6] 0.043
